A short description of assay [1]: qHTS assay to identify small molecule agonists of the sonic hedgehog signaling (Shh) pathway (AID 1259368).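 Note: NIH/3T3-derived 3T3Gli1-Luc cells carrying a stable Gli1-driven firefly luciferase reporter; series mostly up to about 92 µM; nearly all actives have a fitted effect of over 15% in size.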 The method, boiled down: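 3T3Gli1-Luc (NIH/3T3 clone, stable Gli1-Luc); 4 hr pre-incubation, then cpd in DMSO 24 hr, 37 C/5% CO2; luciferase reagent 30 min RT; luminescence.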
(In general: In qHTS, concentration-response curves come from the screen itself.)

Assay [2] can be described thus: qHTS assay to identify small molecule antagonists of the sonic hedgehog signaling (Shh) pathway (AID 1259369). Note: nearly all actives have a fitted effect of over 45% in size. The gist of the method:
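3T3Gli1-Luc, conditioned-medium-stimulated, 24hr cpd, 37C/5% CO2; Gli1-driven firefly Luc luminescence after 30min RT with luciferase reagent. Cells plated 4hr before cpd.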

The target of assay [3] is Estrogen receptor beta (Homo sapiens) (UniProt Q92731). Kind of assay: qHTS assay to identify small molecule agonists of the estrogen receptor beta (ER-beta) signaling pathway (AID 1259377; active = well fitted activation curve with a large enough effect in the signal ratio in the repeat runs, not every such curve was filed as active; the % refers to the signal ratio). The gist of the method:
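Agonist mode cell assay in GripTite HEK293T cells expressing an ER-beta fusion that drives beta-lactamase from an Upstream Activator Sequence; 16 hr compound exposure at 37C, then 2 h LiveBLAzer B/G FRET substrate at room temperature, fluorescence read-out.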

Assay [4] shares this target. Kind of assay: qHTS assay to identify small molecule antagonists of the estrogen receptor beta (ER-beta) signaling pathway (AID 1259378; active = well fitted inhibition curve with a large enough effect in the signal ratio in the repeat runs, not every such curve was filed as active; the % refers to the signal ratio; note: potency is the fitted concentration of half-maximal effect). The method, boiled down:
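ER-beta-UAS-bla HEK293T (GripTite) cells in 2% charcoal-stripped FBS medium were preincubated 6 hr at 37C, dosed with compound, then stimulated with 1 nM E2 (final) for 16 hr; beta-lactamase reporter read by B/G FRET fluorescence after 2 hr substrate loading.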

A short description of assay [5]: qHTS assay to identify small molecule agonists of the androgen receptor (AR) signaling pathway in the presence of an antagonist - cell viability counter screen (AID 1259379; active = well fitted curve in the direction sought with a large enough effect in the repeat runs; an effect the other way counts as inactive or inconclusive; note: nearly all actives have a fitted effect of over 25% in size; note: potency is the fitted concentration of half-maximal effect). The method, boiled down:
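Cells: MDA-kb2 (MMTV-luc, AR and GR elements), 3,000/well, 5 hr settle. Added: nilutamide 3.0uM final, then compounds (15 conc.). Incubation: 16 hr, 37C, no CO2. Read-out: CellTiter-Fluor, 1 hr, fluorescence.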

A short description of assay [6]: qHTS assay to identify small molecule antagonists of the estrogen receptor beta (ER-beta) signaling pathway - cell viability counter screen (AID 1259382; active = well fitted curve in the direction sought with a large enough effect in the repeat runs; an effect the other way counts as inactive or inconclusive; note: series mostly up to about 92 µM; nearly all actives have a fitted effect of over 55% in size). The gist of the method: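 Cells: ER-beta-UAS-bla HEK293T, 2,000/well, 2% CS-FBS, 6 hr settle. Cpd + E2 (1nM final), 16 hr, 37C/5% CO2. Bla FRET substrate 2 hr RT, then CellTiter-Glo 30 min RT, luminescence.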
Assay [7] is described as follows: qHTS assay to identify small molecule agonists or antagonists of the thyroid stimulating hormone receptor (TSHR) signaling pathway - wild type cell line counter screen (AID 1259384). The gist of the method: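 Wild-type HEK293 cells were plated 18 h at 37 C/5% CO2, pin-dosed with compound plus Ro20-1724 medium, held 30 min at room temperature, then given cAMP-d2 and anti-cAMP-cryptate; fluorescence was read after 1 h. Fifteen concentrations, triplicate.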

Assay [8] concerns the target Estrogen receptor (Homo sapiens) (UniProt P03372). Kind of assay: qHTS assay to identify small molecule agonists of the estrogen receptor alpha (ER-alpha) signaling pathway in the presence of an antagonist (AID 1259383). Note: top concentration of the series differs between compounds; nearly all actives have a fitted effect of over 15% in size. The gist of the method: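 VM7Luc4E2, endog. ER-alpha + 4×ERE-luc; charcoal-stripped FBS, phenol red-free, 5 d; 24hr plating; +10.0nM ICI-182,780 (final); cpds 15 conc, 22hr, 37C/5% CO2; ONE-Glo luminescence.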

The nature of assay [9]: qHTS assay to identify small molecule agonists of the estrogen receptor beta (ER-beta) signaling pathway - cell viability counter screen (AID 1259380; active = well fitted curve in the direction sought with a large enough effect in the repeat runs; an effect the other way counts as inactive or inconclusive; note: nearly all actives have a fitted effect of over 30% in size). The gist of the method:
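HEK293T ER-beta-UAS-bla; 2% CS-FBS; 6 hr pre-plate, 16 hr cpd at 37C/5% CO2; LiveBLAzer read first, then CellTiter-Glo 30 min RT, luminescence.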

Assay [10] deals with Androgen receptor (Homo sapiens) (UniProt P10275). Nature of the assay: qHTS assay to identify small molecule agonists of the androgen receptor (AR) signaling pathway in the presence of an antagonist (AID 1259381). Note: nearly all actives have a fitted effect of over 15% in size. The gist of the method: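 MDA-kb2 cells, 3,000/well, rested 5hr at 37C/0% CO2 → nilutamide 3.0uM final or buffer → compounds, 15 conc. → 16hr at 37C → ONE-Glo, 30min RT → luminescence.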

The record followed here is PubChem BioAssay (Tox21).

Unmarked numbers belong to inactive results. Records with an inconclusive call do not appear. Calls of active or inactive are those of the source. Unless noted, calls come from the whole dose curve.

Sequence of Androgen receptor (Homo sapiens) (P10275 whole entry, looked up): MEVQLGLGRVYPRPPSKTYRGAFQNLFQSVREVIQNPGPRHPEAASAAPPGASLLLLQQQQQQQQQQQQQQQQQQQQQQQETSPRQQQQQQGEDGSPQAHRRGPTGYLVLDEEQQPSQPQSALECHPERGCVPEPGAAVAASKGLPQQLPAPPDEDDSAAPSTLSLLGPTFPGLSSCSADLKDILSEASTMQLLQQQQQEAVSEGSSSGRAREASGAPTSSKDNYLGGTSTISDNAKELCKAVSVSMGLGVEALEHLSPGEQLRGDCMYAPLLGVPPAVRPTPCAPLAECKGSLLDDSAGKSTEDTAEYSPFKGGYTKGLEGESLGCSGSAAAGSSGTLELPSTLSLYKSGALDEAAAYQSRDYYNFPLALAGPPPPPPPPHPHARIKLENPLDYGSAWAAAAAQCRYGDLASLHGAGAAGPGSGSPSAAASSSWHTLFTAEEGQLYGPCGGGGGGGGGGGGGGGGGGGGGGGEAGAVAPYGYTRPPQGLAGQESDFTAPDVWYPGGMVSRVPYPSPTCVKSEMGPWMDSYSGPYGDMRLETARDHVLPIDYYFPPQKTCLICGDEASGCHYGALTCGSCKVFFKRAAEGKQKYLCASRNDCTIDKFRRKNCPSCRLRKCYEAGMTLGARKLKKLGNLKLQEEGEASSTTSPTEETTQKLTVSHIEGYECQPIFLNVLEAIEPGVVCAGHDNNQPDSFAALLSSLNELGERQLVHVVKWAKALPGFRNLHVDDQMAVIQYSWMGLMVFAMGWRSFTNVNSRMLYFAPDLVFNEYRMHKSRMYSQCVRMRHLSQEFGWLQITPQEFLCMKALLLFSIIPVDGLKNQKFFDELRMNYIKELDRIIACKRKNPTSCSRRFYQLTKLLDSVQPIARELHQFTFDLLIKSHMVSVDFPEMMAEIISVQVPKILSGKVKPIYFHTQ
Sequence of Estrogen receptor (Homo sapiens) (P03372 whole entry, looked up): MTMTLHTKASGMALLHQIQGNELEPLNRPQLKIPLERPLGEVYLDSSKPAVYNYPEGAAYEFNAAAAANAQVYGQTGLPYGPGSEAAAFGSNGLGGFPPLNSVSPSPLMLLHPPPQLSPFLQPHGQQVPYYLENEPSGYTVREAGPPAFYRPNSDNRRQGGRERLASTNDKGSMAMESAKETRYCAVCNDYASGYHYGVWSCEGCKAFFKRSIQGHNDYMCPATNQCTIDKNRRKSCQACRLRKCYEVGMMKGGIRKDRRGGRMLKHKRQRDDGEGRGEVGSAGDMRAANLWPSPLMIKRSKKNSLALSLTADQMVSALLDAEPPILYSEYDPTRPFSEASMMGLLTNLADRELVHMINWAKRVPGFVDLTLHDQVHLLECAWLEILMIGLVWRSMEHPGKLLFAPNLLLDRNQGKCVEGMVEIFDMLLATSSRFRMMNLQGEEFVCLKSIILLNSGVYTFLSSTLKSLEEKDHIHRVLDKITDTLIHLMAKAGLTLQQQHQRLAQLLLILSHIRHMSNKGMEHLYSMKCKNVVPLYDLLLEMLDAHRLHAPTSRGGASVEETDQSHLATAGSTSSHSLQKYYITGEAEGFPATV
Sequence of Estrogen receptor beta (Homo sapiens) (Q92731 whole entry, looked up, the tested form may be a part): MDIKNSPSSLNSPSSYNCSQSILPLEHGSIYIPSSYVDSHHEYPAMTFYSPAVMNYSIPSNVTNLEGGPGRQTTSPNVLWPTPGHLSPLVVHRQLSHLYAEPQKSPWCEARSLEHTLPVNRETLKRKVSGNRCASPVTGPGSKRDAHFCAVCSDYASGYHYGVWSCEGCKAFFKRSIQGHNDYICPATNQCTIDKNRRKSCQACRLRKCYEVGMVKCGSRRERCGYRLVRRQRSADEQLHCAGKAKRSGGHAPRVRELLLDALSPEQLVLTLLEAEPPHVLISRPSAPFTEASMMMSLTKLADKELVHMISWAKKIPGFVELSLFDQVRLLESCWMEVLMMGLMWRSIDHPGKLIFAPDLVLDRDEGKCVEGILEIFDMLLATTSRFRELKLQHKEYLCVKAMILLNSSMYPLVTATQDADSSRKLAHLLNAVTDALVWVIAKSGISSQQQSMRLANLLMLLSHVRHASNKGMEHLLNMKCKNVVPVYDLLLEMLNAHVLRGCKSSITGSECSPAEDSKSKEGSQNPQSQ

Consider `O=C1OC(=O)c2c(Br)c(Br)c(Br)c(Br)c21`, for which the Potency entry in assay [1], in assay [2], in assay [3], in assay [4], in [5] and in [6] was “inactive” in each case. Moreover, in [7], the Potency entry was “inactive”.
Regarding `COc1ccc(C(=O)NCc2ccc(OCCN(C)C)cc2)cc1OC`, the Potency result in assay [1], in assay [2], in assay [3], in [4], in assay [5] and in [6] was “inactive” each time. Further, in assay [8], the Potency entry is “inactive”.
As to `CCCCCCCCCCCCCC(=O)OCC(O)CO` (centres undefined), the Potency entry in assay [1], in assay [2], in assay [4], in assay [5], in assay [9] and in assay [10] was “inactive” throughout. Besides, the Potency result in assay [6] and in [7] was “inactive” throughout.
With `COc1ccc(N)c([N+](=O)[O-])c1`, the Potency result in assay [1], in assay [2], in [3], in [4], in assay [6] and in [7] was “inactive” in each case.
For the compound `COc1ccc(-c2cc(=S)ss2)cc1`, the Potency entry in assay [1], in assay [2], in [3], in assay [9], in [6] and in [7] was “inactive” each time. In addition, the Potency in [4] was 13.3 µM (active).
On to `C=CCOC(=O)COCCC(C)C`, for which the Potency result in [1], in assay [2], in assay [3], in [4], in assay [5] and in assay [6] was “inactive” each time. In addition, the Potency result in assay [8] and in assay [7] was “inactive” each time.
Turning to `Cc1cc([N+](=O)[O-])ccc1N`, the Potency entry in assay [1], in assay [2], in [4], in assay [9], in assay [6] and in assay [8] was “inactive” throughout. For the same compound, in assay [7], the Potency entry is “inactive”. For the same compound, the Potency in assay [5] is 53.8 µM (active).
On to `CNc1c2c(nn1C)CCCC2`, for which the Potency entry in assay [1], in assay [2], in assay [4], in assay [5], in assay [9] and in assay [6] was “inactive” each time. Also, the Potency result in assay [8] and in assay [7] was “inactive” throughout.
As for `SCCc1cnccn1`, the Potency entry in assay [1], in assay [2], in [3], in assay [4], in assay [5] and in assay [6] was “inactive” in each case. The Potency result in [8] and in assay [7] was “inactive” each time.
As for `O=C(O)CCCc1c[nH]c2ccccc12`, the Potency entry in [1], in assay [2], in [3], in assay [4], in [5] and in [6] was “inactive” throughout. For the same compound, the Potency entry in assay [7] was “inactive”.
For `CC(CO)(CO)C(=O)O`, the Potency entry in [1], in assay [2], in assay [3], in assay [4], in [5] and in assay [6] was “inactive” each time. Further, in assay [8], the Potency result is “inactive”.
Take `NC(=O)c1ccccc1[N+](=O)[O-]`: the Potency result in [1], in assay [2], in [4], in assay [5], in [9] and in [6] was “inactive” in each case. For the same compound, the Potency result in [8] and in [7] was “inactive” each time.
In the case of `Cc1cc(CCCOc2c(C)cc(-c3noc(C(F)(F)F)n3)cc2C)on1`, the Potency result in assay [1], in assay [2], in [3], in [4], in assay [5] and in assay [10] was “inactive” throughout. Besides, the Potency entry in assay [6] and in assay [7] was “inactive” throughout.
On to `CCCCCCCC/C=C/C(=O)O`, for which the Potency result in [1], in [2], in assay [3], in assay [5] and in [7] was “inactive” each time.
For the compound `C=CC(=O)O`, the Potency entry in assay [1], in [2], in assay [3], in assay [4], in assay [5] and in assay [6] was “inactive” in each case. The Potency entry in assay [8] and in assay [7] was “inactive” each time.
For `Cc1cn([C@H]2C[C@H](F)[C@@H](CO)O2)c(=O)[nH]c1=O`, the Potency entry in [1], in [2], in assay [4], in assay [5], in assay [9] and in assay [10] was “inactive” throughout. For the same compound, the Potency entry in assay [6], in assay [8] and in assay [7] was “inactive” throughout.
